Dicer processing – inhibitors of Dicer pre-microRNA processing, primary screen, biochemical, cat-ELCCA, chemiluminescence | 6% of 47,000 active | AID 1347074, 2019 | cat-ELCCA pre-miR-21 Dicer processing; hits give high values | z-score at 25 µM | Endoribonuclease Dicer (Homo sapiens), Q9UPY3; in the data active = z-score above about 3, passing the limit was not always enough;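 note: plate controls were vehicle for no effect and no enzyme for full effect; higher signal means more uncleaved substrate so more Dicer inhibition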
Target sequence (Q9UPY3 whole entry, looked up): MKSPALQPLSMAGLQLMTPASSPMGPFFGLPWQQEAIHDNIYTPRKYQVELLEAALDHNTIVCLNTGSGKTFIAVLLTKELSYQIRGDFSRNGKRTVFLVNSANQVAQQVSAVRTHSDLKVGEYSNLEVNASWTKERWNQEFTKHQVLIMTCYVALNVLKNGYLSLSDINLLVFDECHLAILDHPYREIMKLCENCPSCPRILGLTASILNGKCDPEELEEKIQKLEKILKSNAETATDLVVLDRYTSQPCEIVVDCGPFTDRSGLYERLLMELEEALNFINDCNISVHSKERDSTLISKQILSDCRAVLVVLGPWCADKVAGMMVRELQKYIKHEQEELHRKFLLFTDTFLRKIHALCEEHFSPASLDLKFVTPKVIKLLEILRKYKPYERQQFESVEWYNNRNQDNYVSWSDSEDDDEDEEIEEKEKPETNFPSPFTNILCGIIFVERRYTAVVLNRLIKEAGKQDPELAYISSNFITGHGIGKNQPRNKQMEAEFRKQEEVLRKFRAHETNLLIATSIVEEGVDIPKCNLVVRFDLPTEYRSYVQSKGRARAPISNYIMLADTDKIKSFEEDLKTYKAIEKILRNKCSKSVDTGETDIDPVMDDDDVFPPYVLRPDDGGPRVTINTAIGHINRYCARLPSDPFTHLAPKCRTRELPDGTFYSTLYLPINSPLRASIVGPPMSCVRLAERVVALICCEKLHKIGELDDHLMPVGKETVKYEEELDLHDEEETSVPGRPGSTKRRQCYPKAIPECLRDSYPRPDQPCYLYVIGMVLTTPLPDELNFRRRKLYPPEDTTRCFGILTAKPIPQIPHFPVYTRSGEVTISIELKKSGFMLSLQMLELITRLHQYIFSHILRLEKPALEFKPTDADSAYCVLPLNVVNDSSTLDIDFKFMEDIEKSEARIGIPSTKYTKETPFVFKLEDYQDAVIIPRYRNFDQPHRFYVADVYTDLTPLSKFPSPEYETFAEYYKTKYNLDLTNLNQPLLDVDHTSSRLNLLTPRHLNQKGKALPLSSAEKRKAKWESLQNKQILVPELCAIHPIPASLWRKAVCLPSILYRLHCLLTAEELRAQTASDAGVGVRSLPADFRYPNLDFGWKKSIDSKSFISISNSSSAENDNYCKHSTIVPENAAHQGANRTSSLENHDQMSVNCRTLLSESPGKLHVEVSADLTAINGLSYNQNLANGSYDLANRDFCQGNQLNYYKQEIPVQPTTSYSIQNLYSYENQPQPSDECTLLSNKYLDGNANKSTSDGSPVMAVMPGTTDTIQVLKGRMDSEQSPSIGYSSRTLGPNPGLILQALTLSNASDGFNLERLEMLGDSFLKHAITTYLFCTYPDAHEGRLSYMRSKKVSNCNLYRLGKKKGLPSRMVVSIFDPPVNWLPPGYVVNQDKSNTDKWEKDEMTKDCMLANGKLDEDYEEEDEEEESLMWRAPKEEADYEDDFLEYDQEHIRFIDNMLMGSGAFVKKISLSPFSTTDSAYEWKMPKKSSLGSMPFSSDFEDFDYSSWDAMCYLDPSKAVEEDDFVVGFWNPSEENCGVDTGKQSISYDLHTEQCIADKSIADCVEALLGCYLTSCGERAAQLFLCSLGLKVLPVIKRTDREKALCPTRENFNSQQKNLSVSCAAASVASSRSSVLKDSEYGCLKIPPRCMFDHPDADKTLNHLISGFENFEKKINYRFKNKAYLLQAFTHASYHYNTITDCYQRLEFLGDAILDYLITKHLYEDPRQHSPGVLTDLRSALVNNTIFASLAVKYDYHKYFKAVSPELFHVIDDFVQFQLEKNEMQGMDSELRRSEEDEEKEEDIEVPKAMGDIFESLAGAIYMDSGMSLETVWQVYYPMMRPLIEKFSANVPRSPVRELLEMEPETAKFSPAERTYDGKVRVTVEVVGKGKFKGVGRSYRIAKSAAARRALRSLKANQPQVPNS
* hit, by the source's call. Shown is part of a subset that was picked to be rich in hits.

SMILES | Dicer processing
CN(C)c1ccc(C2C(C#N)=C3N=C(N)c4ccccc4N3C3=C2C(=O)CCC3)cc1 (centres undefined) | 3.4*
Nc1cc(=O)[nH]c2nnc(SCCc3ccccc3)n12 | 4.1*
O=C1c2cc([N+](=O)[O-])ccc2-c2ccc([N+](=O)[O-])cc21 | 7.7*
O=C(/C=C(\O)c1ccccc1)C(=O)/C=C(\O)c1ccccc1 | 1.1
COc1cc(C(F)(F)F)nc2ccc(C)c(NC(=O)Nc3cc(Cl)cc(Cl)c3)c12 | 0.58
O=S(=O)(c1ccccc1)C1CC1(Cl)Cl (centres undefined) | -1.4
COC(=O)c1ccc(Oc2nc(C)cc(N)n2)cc1 | 0.86
CC(C)c1ccc2nc(-c3ccc(N)cc3)[nH]c2c1 | 19*
CN(C)CCNC(=O)COc1cc(-c2ccccc2)nc2ccccc12 | -0.32
CN(C)/C=C/C(=O)c1ccc(C#N)cc1 | 0.35
Cc1ccc(C(=O)NNC(=O)CSc2ncnc3c(C)csc23)cc1 | 0.22
CSc1ccc(CN2CCN(S(C)(=O)=O)CC2)cc1 | 3.1*
COc1ccc(N2C(=O)C3CC=C(Cl)CC3C2=O)cc1 (centres undefined) | -0.6
CCOc1ccc(C2c3c(oc4ccccc4c3=O)C(=O)N2c2nccs2)cc1OCC (centres undefined) | 0.1
CN(NC(=O)NC(=O)c1c(Cl)cccc1Cl)c1ccc(Cl)cc1[N+](=O)[O-] | -0.32
CC(C)(C)NC(=O)CSc1nnc(NC(=O)Cn2c(=O)oc3ccccc32)s1 | 1.6
N/C(=N/OC(=O)Nc1ccc(Cl)cc1)c1csc([N+](=O)[O-])c1 | 5*
NC(=O)c1nn2c(c1Cl)NC(c1ccc(Cl)cc1)CC2C(F)(F)F (centres undefined) | 3.5*
Cc1cc(=O)oc2cc(OS(=O)(=O)c3cc(Cl)c(Cl)cc3Cl)c(Cl)cc12 | 2.9
Cc1cc(C)c(C(=O)CC2(O)C(=O)Nc3ccc(Cl)cc32)c(C)c1 (centres undefined) | 4.6*
Cc1ccc(S(C)(=O)=NC(=O)c2cc(C(F)(F)F)cc(C(F)(F)F)c2)cc1 (centres undefined) | -1.8
COc1ccccc1Nc1snc2[nH]c(C(=O)c3ccc(C)cc3)cc12 | 1.5
CCOC(=O)c1cnn2c1NC(c1ccc(Cl)cc1)CC2C(F)(F)F (centres undefined) | -0.56
CC1=C(C(=O)OC2CCCCC2)C(c2cccc(C)c2)C2=C(CCCC2=O)N1 (centres undefined) | 1.2
Cc1ccc(OCC2SCCN2S(=O)(=O)c2ccc(F)cc2)c([N+](=O)[O-])c1 (centres undefined) | 0.02
SMILES | Dicer processing
Cc1c(C)c(C)c(CSC2=NCC(C)N2)c(C)c1C (centres undefined) | 4*
COc1ccc(-c2cnc3cc(-c4ccc(C)cc4)nn3c2N)cc1OC | -0.16
CCOC(Cc1nnc(SCC(=O)c2cccc(C(F)(F)F)c2)n1C)OCC | 0.32
CC1CC(C)(C)N(C(=O)CN2C(=O)CCC2=O)c2ccccc21 (centres undefined) | 1.8
Nc1cccc(-c2nc3cc(Cl)ccc3o2)c1 | 4.5*
N/C(=N\NC(=O)Nc1ccc(Cl)cc1)c1ccccn1 | 6.6
c1ccc(-c2cc3nccc(-c4ccccc4)n3n2)cc1 | 0.55
O=C(c1ncn[nH]1)N(Cc1cc2ccccc2[nH]c1=O)c1ccccc1 | 0.09
Cc1ccc(NS(=O)(=O)c2sc3ccc(Cl)cc3c2C)cc1 | 1.4
O=C1CC(c2ccccc2)CC2=C1C(c1ccc(O)cc1)Nc1ccccc1N2 (centres undefined) | 0.27
COC(=O)CSc1c(Cl)cncc1Cl | -0.94
COc1ccc(C2N=C(N)Nc3nc4ccccc4n32)cc1OC (centres undefined) | 2.5
CC(=O)N(C1=NCCC(=O)S1)c1ccc(Cl)cc1 | -2.5
CCCCCN1C(=O)c2cccc3cccc(c23)C1=O | -0.15
CC(=O)/C(=C\N(C)C)Sc1ccccc1 | -0.05
O=C(Nc1nc2c(-c3ccccc3)c(C(F)(F)F)sc2s1)c1ccc(Cl)cc1 | 0.43
Cn1nnnc1SCCNCc1ccc(-c2ccccc2)cc1 | -0.99
O=C(NNC(=O)c1sccc1OCc1ncc(C(F)(F)F)cc1Cl)Nc1ccc(Cl)cc1 | -0.32
Cc1ccccc1NC(=O)C(C(F)(F)F)C(F)(F)F | 1.6
CC(C)S(=O)(=O)c1csc(NC(=O)Nc2ccc(Cl)cc2)c1 | 19
CCOc1cc(/C=N/NC(=O)CC#N)ccc1O | -0.37
CCCCOc1ccc(C2c3c(oc4ccccc4c3=O)C(=O)N2c2ccccn2)cc1 (centres undefined) | 2.3
COc1ccccc1C1CC(=O)C2=C(C1)NC(C)=C(C(=O)OC(C)C)C2c1coc2ccccc2c1=O (centres undefined) | 0.03
COc1cccc(/C=N/n2cnc3sc(-c4ccccc4)cc3c2=O)c1 | 2.2
c1ccc2c(c1)nc(NCc1ccncc1)n2CCN1CCCCC1 | 2.6
SMILES | Dicer processing
O=[N+]([O-])c1cccnc1Sc1cc(Cl)ccc1Cl | -0.4
O=S(=O)(Nc1ccccc1)c1ccc(-c2ccc(S(=O)(=O)Nc3ccccc3)cc2)cc1 | -0.35
COc1ccc2c(c1)N(C)/C(=C/c1ccc3ccccc3[n+]1C)S2 | -0.75
CC(C)(C)c1cc(=O)n2[nH]c(C(F)(F)F)c(-c3ccccc3)c2n1 | 1.9
Cc1nn(S(=O)(=O)c2ccc(Cl)cc2)c(C)c1Sc1nccn1C | 0.5
CCOC(=O)CN(C(=O)COc1nc(-c2ccccc2)cc(C)c1C#N)c1cccc(OC)c1 | 0.12
O=C(c1cnn2c1NC(c1ccc(Br)cc1)CC2C(F)(F)F)N1CCCCC1 (centres undefined) | 3.3*
CC1=CC(C)(C)Nc2ccc(OC(=O)COc3ccccc3)cc21 | -3.4
C=CCn1c(NCc2cc(Cl)ccc2O)nc2ccccc21 | 3.9*
C#CC1(NC(=O)NC(=O)c2ccc(F)c(Cl)c2)CCCCC1 | -0.74
CCOC(=O)CSc1nc(SCC(=O)OCC)c2c3c(sc2n1)CCC3 | 2.9
O=c1oc2ccccc2n1-c1nc2ccccc2o1 | 5.6*
Cc1ccc(C2Nn3c(C)nnc3SC2C(=O)Nc2ccc(C)cc2Br)cc1 (centres undefined) | 0.22
CC1CCN(c2oc(-c3cccs3)nc2S(=O)(=O)c2ccccc2)CC1 | 0.05
Cc1ccc(NC(=S)Nc2cccc(C(F)(F)F)c2)c(C)c1 | 0.27
COc1ccc(C2CC(=O)C3=C(C2)Nc2ccccc2NC3c2cccc(Br)c2)cc1 (centres undefined) | 2
COc1cccc(C(O)c2nccn2C)c1OC (centres undefined) | 3.1
COCCCNC(=S)N/N=C/c1ccc(Cl)c(Cl)c1 | 0.85
COc1ccc(OC)c(Nc2nc3nonc3nc2Nc2cccc(Br)c2)c1 | 2
N=C1C(c2nc3ccccc3s2)=C(O)CN1C1CCCCC1 | 3.1*
COc1cc2nc(-c3ccc(N4C(=O)CCC4=O)cc3)oc(=O)c2cc1OC | 2.1
Cn1cnc(S(=O)(=O)NCc2ccc3c(c2)OCO3)c1 | -0.18
O=C(CSc1ccc2ccccc2n1)Nc1nsc(-c2ccccc2)n1 | 2.1
c1ccc(Cn2c(NCc3ccco3)nc3ccccc32)cc1 | 3.7*
COc1ccc(Nc2nc(Cl)nc(Nc3ccc(OC)cc3)n2)cc1 | -0.67
CCCSc1nnc2c(n1)OC(/C=C/c1ccc([N+](=O)[O-])o1)Nc1ccccc1-2 (centres undefined) | 3.5*
Cc1cc(Br)c(-n2nc(C)c3c(C)cc(=O)oc32)cc1C | 0.66
Nc1nc(SCC(=O)c2ccc(Cl)cc2)nc2sc3c(c12)CCCCC3 | -1.4
